Ecoli rRNA inh = inhibitors of bacterial rRNA selective over humanized ribosomes | GFP signal change (wild-type ribosome), % (no concentration beside the values) | E. coli WT GFP vs humanized-ribosome RFP mutants, fluorescence, 24 h; active compounds read low; DMSO median 0, no signal -100 | actives 1.6% (n = 350,000);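 active = significant combined selectivity score with lowered wild-type GFP, culture density cut under 30%, mutant RFP and density less affected; inactive = any of these conditions unmet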
PGC1a acetyl inh = lowers PGC1a acetylation signal in U2OS cells | AID 651687 | AlphaScreen anti-acetyl-lysine; with virally co-expressed GCN5 acetyltransferase | actives 0.17% (n = 350,000) | inhibition, % at 15.6 µM;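 active = every replicate shows inhibition of at least 40%; inconclusive = mean inhibition at least 40% but some replicate below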;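 also: 0% = neutral control wells and 100% = positive control wells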
ERAP1 HTS inh = blocks human ERAP1 aminopeptidase activity; Q9NZ08; recombinant ERAP1, Leu-AMC fluorescence, 60 min; inhibition, % at 10.7 µM; actives 0.15% (n = 340,000);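 active = mean replicate inhibition of at least 30%, or all replicates individually reaching that 30% level; inactive = mean below 30% and not every replicate reaching it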;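 also: 0% = neutral control wells and 100% = L-leucinethiol positive control wells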
Target sequence (Q9NZ08 whole entry, looked up): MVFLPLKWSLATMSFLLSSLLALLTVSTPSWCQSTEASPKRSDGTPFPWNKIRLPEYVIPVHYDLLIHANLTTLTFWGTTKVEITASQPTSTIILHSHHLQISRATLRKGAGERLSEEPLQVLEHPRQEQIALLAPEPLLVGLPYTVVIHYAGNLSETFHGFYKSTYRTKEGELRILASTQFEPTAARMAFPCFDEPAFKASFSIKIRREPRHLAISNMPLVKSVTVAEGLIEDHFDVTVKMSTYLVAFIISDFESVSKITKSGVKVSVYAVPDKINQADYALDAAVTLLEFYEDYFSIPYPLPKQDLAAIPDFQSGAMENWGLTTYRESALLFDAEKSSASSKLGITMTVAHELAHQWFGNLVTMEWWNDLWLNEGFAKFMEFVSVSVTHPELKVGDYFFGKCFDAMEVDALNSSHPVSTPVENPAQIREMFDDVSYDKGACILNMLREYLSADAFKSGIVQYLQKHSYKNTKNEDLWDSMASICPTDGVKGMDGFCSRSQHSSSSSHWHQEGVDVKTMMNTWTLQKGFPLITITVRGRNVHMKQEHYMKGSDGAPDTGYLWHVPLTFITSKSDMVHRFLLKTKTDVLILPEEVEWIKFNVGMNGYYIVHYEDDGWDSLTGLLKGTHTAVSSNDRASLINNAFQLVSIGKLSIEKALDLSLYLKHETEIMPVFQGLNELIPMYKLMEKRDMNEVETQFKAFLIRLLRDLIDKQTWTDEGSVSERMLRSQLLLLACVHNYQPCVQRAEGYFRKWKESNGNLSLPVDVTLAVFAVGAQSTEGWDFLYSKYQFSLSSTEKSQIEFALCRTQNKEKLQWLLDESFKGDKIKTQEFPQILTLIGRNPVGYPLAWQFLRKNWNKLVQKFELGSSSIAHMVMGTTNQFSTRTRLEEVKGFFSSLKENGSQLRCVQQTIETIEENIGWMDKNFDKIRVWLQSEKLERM
DENV2 CPE = inhibitors of DENV2 cytopathic effect | DENV2-infected cells, cytopathic effect rescue, plate reader | actives 1.7% (n = 350,000) | CPE inhibition, % at 9.99 µM | AID 651640; in the data active = CPE inhibition above about 20%, passing the limit was not always enough; inconclusive = no clear call, values can overlap the other calls; tested in BHK-21 cells;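 also: 0% = median of neutral control wells and 100% = median of positive control wells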
CaV13 ICDI inh = Disruptors of the CACNA1D IQ motif to Ca2+-dependent inactivation inhibitor domain association, primary screening, Förster resonance energy transfer in intact living …; HEK cells, CFP/YFP FRET ICDI-IQ, plate reader, 10 min; percent FRET-ratio fall versus neutral wells; inhibition, % at 12.3 µM; actives 0.098% (n = 340,000); AID 743397;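 active = mean replicate inhibition of at least 30% and at least 1% of replicates passing that level; inconclusive = only one of the two criteria is met; inactive = neither criterion is met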;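 also: 0% = median of the neutral control wells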
GSIS activator = GLuc luminescence reporter in INS-1E cells, primary screen for activators of glucose-dependent secretion of insulin; activation, % at 16.6 µM; actives 0.61% (n = 370,000); INS-1E GLuc reporter insulin secretion, 2-3 h; AID 743287;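 active = lowest replicate activation of at least 40%, so every replicate reaches that level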;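 also: 0% = median of neutral control wells and 100% = median of IBMX positive control wells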
An asterisk follows results filed as active; ? = inconclusive; . = no result given; ! = repeats disagree. Only some compounds are listed: those with a hit (about 3.2% of all), similar ones and a draw of the others.

SMILES | Ecoli rRNA inh | PGC1a acetyl inh | ERAP1 HTS inh | DENV2 CPE | CaV13 ICDI inh | GSIS activator
CCCOc1ccc(NC(=O)c2c(-c3ccccc3)noc2C)cc1 | 1 | 0 | . | 3 | 36* | 12
COc1cc(C(=S)N2CCCCC2)ccc1OCC(=O)Nc1ccc(F)cc1 | -6 | . | 2 | 98* | -2 | -36
C[C@H](CO)N1C[C@H](C)[C@@H](CN(C)C(=O)c2cccnc2)Oc2cc(-c3cccc(C#N)c3)ccc2S1(=O)=O | -4 | 7 | -1 | -8 | . | 23
CC1=C(C(=O)OCc2ccccc2)C(c2ccccc2Br)NC(=O)N1 (stereo not given) | -34* | -9 | -4 | -3 | -4 | -43
Cc1noc(/C=C/N(C)C)c1S(=O)(=O)N(C)CC(=O)NC1CCCCC1 | . | 43* | . | . | -9 | .
Cc1onc(-c2c(F)cccc2Cl)c1C(=O)NNC(=O)C1CCN(Cc2ccccc2)CC1 | 11 | . | -2 | -2 | -2 | 5
C[C@@H]1CN([C@@H](C)CO)S(=O)(=O)c2ccc(-c3ccccc3)cc2O[C@@H]1CN(C)CC1CC1 | 4 | -4 | 2 | 19 | . | 10
C/C(=N\NC(=O)COc1ccc(C)cc1[N+](=O)[O-])c1cccs1 | 6 | 1 | -1 | -2 | -4 | 4
CCC1CCCCN1S(=O)(=O)c1ccc(NC(=O)c2nc(S(C)(=O)=O)ncc2Cl)cc1 (stereo not given) | -29* | . | 1 | 3 | -15 | 72*
O=C(C[C@H]1C[C@H]2c3cc(NS(=O)(=O)c4ccccc4)ccc3O[C@H]2[C@@H](CO)O1)NCC1CC1 | -1 | -1 | -3 | -1 | . | -1
CCC(=O)NC[C@H]1[C@@H](c2ccc(C3=CCCC3)cc2)[C@@H](CO)N1C(=O)CC | 0 | . | -5 | 31* | . | 0
COc1ccc2c3c([nH]c2c1)[C@H](CO)N(C(=O)CN1CCOCC1)CC31CN(Cc2ccccc2)C1 | 6 | 5 | 3 | 52* | . | 6
COCCNc1nc(N)c([N+](=O)[O-])c(NCC2CCCO2)n1 (stereo not given) | . | . | . | . | -3 | 54*
CN(C)C(=O)c1ccc(NC(=O)CSc2nc3ccccc3[nH]2)cc1 | -21* | . | -3 | 5 | -3 | 4
O=C(O)C1CCCN1S(=O)(=O)c1cccc(S(=O)(=O)N2CCCC2C(=O)O)c1 (stereo not given) | 17 | 4 | 0 | ? | -6 | 8
COc1ccc(CN(C)C[C@@H]2OCCCC[C@@H](C)Oc3ccc(NC(=O)CCCCCC(=O)Nc4ccccc4N)cc3C(=O)N([C@H](C)CO)C[C@@H]2C)cc1 | 2 | -4 | 5 | 14 | . | 27
COC(=O)C[C@H]1CC[C@H]2[C@@H](COc3ccc(NC(=O)c4cccs4)cc3C(=O)N2C)O1 | 2 | -11 | 1 | -2 | . | 0
O=c1c2ccccc2sn1-c1ccccc1 | . | 18 | . | . | -8 | 256*
CC(C)N(Cc1nc(-c2ccccc2)no1)C(=O)c1ccc2c(c1)OCO2 | -29* | -1 | 1 | . | -4 | -29
Cc1ccc(Cc2c(-c3ccccc3)nc3c4ccccc4ccn23)cc1 | . | . | 1 | -3 | -11 | -5
C[C@H]1CN([C@@H](C)CO)C(=O)c2cc(NC(=O)CCCCCC(=O)Nc3ccccc3N)ccc2O[C@H]1CN(C)C(=O)Nc1ccc(F)cc1 | 2 | -2 | -2 | 35* | . | -13
CN(C)CCOc1ccc(/C(=C(/CCCl)c2ccccc2)c2ccccc2)cc1 | -62 | -109 | 6 | -6 | -5 | 104*
COc1ccccc1-c1cnc2c(c1)C(=O)N([C@H](C)CO)C[C@@H](C)[C@@H](CN(C)Cc1ccc(F)cc1)O2 | -2 | -2 | . | -1 | . | -13
Cc1noc(C)c1S(=O)(=O)Nc1ccc2c(c1)C(=O)N([C@@H](C)CO)C[C@@H](C)[C@H](CN(C)C(=O)C1CCCCC1)OCCCC[C@@H](C)O2 | -1 | -10 | -3 | 16 | . | -7
N=c1c2c(ncn1Cc1ccco1)Oc1ccc3ccccc3c1C2c1ccccc1 (stereo not given) | . | . | . | . | -4 | -31
SMILES | Ecoli rRNA inh | PGC1a acetyl inh | ERAP1 HTS inh | DENV2 CPE | CaV13 ICDI inh | GSIS activator
C[C@@H]1CN([C@@H](C)CO)C(=O)c2cccc(NC(=O)Nc3ccccc3)c2O[C@@H]1CN(C)C(=O)Nc1cccc2ccccc12 | 0 | -2 | . | . | . | -28
COc1ccc(-c2cccc(C(=O)Nc3ccc(C)cc3)c2)cc1 | . | -15 | . | . | -5 | 99*
COc1ccc(NC(=O)N(C)C[C@@H]2Oc3ccc(NC(=O)CCCCCC(=O)Nc4ccccc4N)cc3C(=O)N([C@H](C)CO)C[C@@H]2C)cc1 | 1 | -3 | 1 | 53* | . | -3
O=C(c1ccc(F)cc1)N1CC(=O)N2[C@H](CO)[C@@H](c3ccc(C4=CCCC4)cc3)[C@H]2C1 | -3 | -4 | . | 6 | . | 11
C[C@H](CO)N1C[C@H](C)[C@H](CN(C)C(=O)Nc2ccc3c(c2)OCO3)Oc2ccc(N(C)C)cc2C1=O | -4 | -12 | -2 | 3 | . | 11
CCOC(=O)N1CCC(N2Cc3cccc(C(=O)Nc4ccccc4OC)c3C2=O)CC1 | -21* | -6 | -3 | -5 | -16 | -10
C[C@H](CO)N1C[C@H](C)[C@@H](CN(C)C(=O)c2ccccc2F)Oc2ncc(-c3ccc(F)cc3)cc2C1=O | -6 | -31 | -4 | 13 | . | -9
CCNC(=S)N/N=C/c1cccc(C)c1 | -14* | . | 2 | . | -3 | 2
CCCC(=O)Nc1ccc2c(c1)OC[C@@H](C)N(C(=O)c1ccccn1)C[C@@H](C)[C@@H](OC)CN(C)C2=O | 1 | -7 | -4 | 21* | . | 1
COc1cc(NC(=O)NCc2ccco2)ccc1-c1ccc(NC(=O)NCc2ccco2)cc1OC | 16 | 48* | -7 | 11 | -10 | 9
COc1ccc(-c2cc3nc4ccccc4n3c(N)c2C#N)cc1 | 4 | -13 | -2 | 6 | -5 | 86*
O=C(COc1ccc2c(-c3ccccc3)cc(=O)oc2c1)NC1CCS(=O)(=O)C1 (stereo not given) | 9 | -3 | -2 | 143* | . | 23
CCC(=O)Nc1ccc2c(c1)C(=O)N(C)C[C@@H](OC)[C@H](C)CN(Cc1cc(-c3ccccc3)on1)[C@H](C)CO2 | -6 | -5 | 3 | 8 | . | -10
CCCNC(=O)N1CC2(C1)[C@H](c1ccccc1)[C@H](CO)N2CC1CC1 | 1 | -15 | 2 | 1 | . | 4
CCOc1ccc(C(=O)/C=C/c2cc(OC)c(OC)c(OC)c2)cc1 | -20* | 18 | 3 | . | . | -8
